A number with no mark means an inactive call. Inconclusive results are not listed. Where a call stands in place of a potency, no number is given. The source made the active and inactive calls. Unless noted, calls come from the whole dose curve; as a rule, active = well fitted curve in the direction sought with a large enough effect in the repeat runs; inconclusive = weak or mixed curves; inactive = no such curve, though single readings can be large; an effect the other way counts as inactive or inconclusive.
Experiments:
[1] = qHTS RealTime-Glo MT Cell Viability Assay in HEK293 cells - 0 hour (AID 1224880); note: top concentration of the series differs between compounds; nearly all actives have a fitted effect of over 45% in size
How it was run: (§1)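 HEK293 cells mixed with RealTime-Glo reagents (NanoLuc plus cell-permeant prosubstrate) at 600 cells/well, preincubated 5 h at 37 C/5% CO2, then given 23 nL compound in DMSO. Nonlytic luminescence from viable cells was read at 0, 8, 16, 24, 32 and 40 h.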

[2] = A CellTox Green Cytotoxicity Assay to monitor cytotoxicity in HEK293 cells - 32 hour (AID 1224881); note: nearly all actives have a fitted effect of over 40% in size
How it was run: (§2)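 HEK293 cells premixed with CellTox Green dye were seeded at 600 cells/well and left 5 h at 37 C/5% CO2 before pin transfer of 23 nL compound in DMSO. Fluorescence from dye bound to dead-cell DNA was read during 40 h treatment.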

[3] = A CellTox Green Cytotoxicity Assay to monitor cytotoxicity in HepG2 cells - 0 hour (AID 1224882); note: nearly all actives have a fitted effect of over 35% in size
How it was run: (§3)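 HepG2 cells were seeded together with the CellTox Green dye at 600 cells/well, left 5 h at 37 C/5% CO2, then given compounds in DMSO. Fluorescence from dye bound to dead-cell DNA was read repeatedly over 40 h of treatment at 37 C.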

[4] = A CellTox Green Cytotoxicity Assay to monitor cytotoxicity in HepG2 cells - 32 hour (AID 1224883); note: nearly all actives have a fitted effect of over 50% in size
How it was run: as §3

[5] = A CellTox Green Cytotoxicity Assay to monitor cytotoxicity in HEK293 cells - 8 hour (AID 1224884); note: nearly all actives have a fitted effect of over 35% in size
How it was run: as §2

[6] = qHTS RealTime-Glo MT Cell Viability Assay in HepG2 cells - 16 hour (AID 1224885); note: nearly all actives have a fitted effect of over 50% in size
How it was run: (§4)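 Compound treatment began 5 h after plating HepG2 cells (600/well) with NanoLuc luciferase and prosubstrate. Plates stayed at 37 C for 40 h; luminescence was captured at six time points, 0 h through 40 h.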

[7] = qHTS RealTime-Glo MT Cell Viability Assay in HEK293 cells - 24 hour (AID 1224886); note: nearly all actives have a fitted effect of over 50% in size; note: potency is the fitted concentration of half-maximal effect
How it was run: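 Quantitative high-throughput screen of the Tox21 10K library in HEK293: cells and RealTime-Glo reagents plated together, compound added at 5 h, luminescence monitored through 40 h at 37 C.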

[8] = A CellTox Green Cytotoxicity Assay to monitor cytotoxicity in HEK293 cells - 16 hour (AID 1224888); note: nearly all actives have a fitted effect of over 35% in size
How it was run: as §2

[9] = qHTS RealTime-Glo MT Cell Viability Assay in HepG2 cells - 0 hour (AID 1224889); note: nearly all actives have a fitted effect of over 50% in size
How it was run: as §4

[10] = A CellTox Green Cytotoxicity Assay to monitor cytotoxicity in HepG2 cells - 8 hour (AID 1224890); note: nearly all actives have a fitted effect of over 45% in size
How it was run: as §3

[11] = qHTS assay to identify small molecule antagonists of the estrogen receptor alpha (ER-alpha) signaling pathway using the BG1 cell line in the presence of 0.1 nM 17-beta-estradiol - cell viability counter screen (AID 1259241); note: nearly all actives have a fitted effect of over 40% in size
How it was run: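 Following 5 days in phenol red-free medium with charcoal-stripped serum, VM7Luc4E2 cells received test compounds alongside 0.1 nM 17beta-estradiol (final) at 37C for 22 hr. Live cells were then quantified via protease-substrate fluorescence.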

[12] = qHTS assay to identify small molecule antagonists of the androgen receptor (AR) signaling pathway using the MDA cell line in the presence of 0.5 nM R1881 - cell viability counter screen (AID 1259242); note: nearly all actives have a fitted effect of over 45% in size
How it was run: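 MDA-kb2 cells (human breast carcinoma, stably carrying MMTV-luciferase reporter) were exposed to compounds with 0.5 nM R1881 (final) for 16 hr at 37C, 0% CO2; viability then read as live-cell protease fluorescence (CellTiter-Fluor, 30 min) in the same wells.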

[13] = molecular target: Estrogen receptor (Homo sapiens) (UniProt P03372); experiment: qHTS assay to identify small molecule antagonists of the estrogen receptor alpha (ER-alpha) signaling pathway using the BG1 cell line in the presence of 0.1 nM 17-beta-estradiol (AID 1259244); note: nearly all actives have a fitted effect of over 50% in size
How it was run: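 VM7Luc4E2 cells (endogenous full-length ER-alpha, stable 4xERE-luciferase) were grown 5 days in phenol red-free medium with charcoal-stripped FBS, then exposed 22 h at 37C to compounds plus 0.1 nM (final) 17beta-estradiol; ONE-Glo luminescence read-out.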

[14] = qHTS assay to identify small molecule HDAC inhibitors (AID 1259364); note: top concentration of the series differs between compounds; nearly all actives have a fitted effect of over 45% in size
How it was run: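 Wild-type HCT-116 cells were plated overnight, exposed to compounds for 2 h at 37 °C, then given HDAC-Glo class I/II luminogenic reagent for 30 min at room temperature before luminescence was read.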

[15] = qHTS assay to identify small molecule agonists of the sonic hedgehog signaling (Shh) pathway - cell viability counter screen (AID 1259366); note: nearly all actives have a fitted effect of over 50% in size
How it was run: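 Compounds in DMSO were pin-transferred onto 3T3 Gli1-Luc cells that had settled 4hr; plates then stood 24hr at 37C and 5% CO2. One hour before the end, CellTiter-Fluor was added and fluorescence recorded.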

[16] = qHTS assay to identify small molecule antagonists of the sonic hedgehog signaling (Shh) pathway - cell viability counter screen (AID 1259367); note: nearly all actives have a fitted effect of over 55% in size
How it was run: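 Cells: 3T3 Gli1-Luc, 2,000/well, 4 hr pre-incubation. Compounds in DMSO, then conditioned medium. Incubation 24 hr, 37C, 5% CO2. CellTiter-Fluor at 23 hr, 1 hr, fluorescence.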

[17] = qHTS RealTime-Glo MT Cell Viability Assay in HEK293 cells - 8 hour (AID 1224887); note: nearly all actives have a fitted effect of over 50% in size; note: potency is the fitted concentration of half-maximal effect
How it was run: as §1

[18] = qHTS assay to identify small molecule HDAC inhibitors - cell viability counter screen (AID 1259365)
How it was run: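 HCT-116 wild-type, overnight attachment; 2hr drug exposure, 37C; CellTiter-Glo luminescent ATP readout after 30min RT.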

[19] = qHTS assay to identify small molecule phospholipidosis (PLD) inducers (AID 1259344; active = well fitted curve in the direction sought with a large enough effect; an effect the other way counts as inactive or inconclusive)
How it was run: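 Phospholipidosis is scored by imaging LipidTOX-stained pits in HepG2 cells exposed to compound for 24 h at 37 C; pit counts and integrated intensities per well and per cell serve as outputs.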

[20] = molecular target: Androgen receptor (Homo sapiens) (UniProt P10275); experiment: qHTS assay to identify small molecule antagonists of the androgen receptor (AR) signaling pathway using the MDA cell line in the presence of 0.5 nM R1881 (AID 1259243); note: nearly all actives have a fitted effect of over 50% in size
How it was run: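 MDA-kb2 human breast carcinoma cells carrying an MMTV-luciferase reporter (AR- and GR-responsive) were plated, rested 5 hr at 37C, dosed with compounds, then stimulated with 0.5 nM R1881 (final) for 16 hr; luminescence was read after ONE-Glo.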

Estrogen receptor (Homo sapiens), sequence (P03372 whole entry, looked up): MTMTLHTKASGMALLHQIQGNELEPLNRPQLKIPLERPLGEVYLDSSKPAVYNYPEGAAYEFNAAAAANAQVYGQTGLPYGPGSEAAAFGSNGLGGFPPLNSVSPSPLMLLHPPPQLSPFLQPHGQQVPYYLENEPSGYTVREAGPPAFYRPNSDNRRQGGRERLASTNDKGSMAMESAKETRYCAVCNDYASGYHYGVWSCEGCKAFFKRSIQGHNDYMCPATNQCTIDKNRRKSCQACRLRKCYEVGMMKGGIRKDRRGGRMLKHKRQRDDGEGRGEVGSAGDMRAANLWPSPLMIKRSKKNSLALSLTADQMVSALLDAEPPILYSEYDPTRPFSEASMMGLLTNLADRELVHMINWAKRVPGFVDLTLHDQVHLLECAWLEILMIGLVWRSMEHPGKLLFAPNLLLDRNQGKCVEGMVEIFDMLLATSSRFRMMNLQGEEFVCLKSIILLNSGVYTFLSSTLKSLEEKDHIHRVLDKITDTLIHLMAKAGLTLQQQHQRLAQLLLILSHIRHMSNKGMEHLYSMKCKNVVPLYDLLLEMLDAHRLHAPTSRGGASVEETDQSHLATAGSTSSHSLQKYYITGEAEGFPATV
Androgen receptor (Homo sapiens), sequence (P10275 whole entry, looked up): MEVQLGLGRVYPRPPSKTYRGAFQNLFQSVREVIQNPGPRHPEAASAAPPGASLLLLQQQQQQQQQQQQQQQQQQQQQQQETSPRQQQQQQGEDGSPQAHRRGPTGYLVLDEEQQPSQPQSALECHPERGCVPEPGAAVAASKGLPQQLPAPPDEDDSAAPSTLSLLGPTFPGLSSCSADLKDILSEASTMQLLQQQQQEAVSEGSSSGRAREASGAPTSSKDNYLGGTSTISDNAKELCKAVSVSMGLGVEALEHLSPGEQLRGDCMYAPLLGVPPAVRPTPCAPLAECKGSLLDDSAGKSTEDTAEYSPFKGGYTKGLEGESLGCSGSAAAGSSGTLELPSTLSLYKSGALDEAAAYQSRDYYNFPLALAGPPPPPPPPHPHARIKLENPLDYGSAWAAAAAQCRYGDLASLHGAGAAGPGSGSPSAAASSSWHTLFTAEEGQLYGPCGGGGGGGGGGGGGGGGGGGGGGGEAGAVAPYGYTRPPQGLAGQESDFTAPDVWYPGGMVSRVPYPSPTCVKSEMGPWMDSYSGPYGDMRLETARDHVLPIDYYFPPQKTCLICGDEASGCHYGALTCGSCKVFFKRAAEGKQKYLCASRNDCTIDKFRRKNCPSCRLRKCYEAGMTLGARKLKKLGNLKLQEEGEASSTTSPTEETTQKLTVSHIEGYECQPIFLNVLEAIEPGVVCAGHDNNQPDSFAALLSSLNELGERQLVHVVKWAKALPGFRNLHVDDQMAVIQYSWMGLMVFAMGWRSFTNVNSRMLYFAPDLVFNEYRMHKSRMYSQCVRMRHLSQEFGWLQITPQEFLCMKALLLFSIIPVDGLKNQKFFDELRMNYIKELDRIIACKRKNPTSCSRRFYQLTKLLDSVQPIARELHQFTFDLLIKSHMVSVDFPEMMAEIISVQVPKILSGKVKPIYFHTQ

SMILES | outcome [1] | Potency [2] | Potency [3] | Potency [4] | Potency [5] | outcome [6] | Potency [7] | Potency [8] | Potency [9] | Potency [10] | outcome [11] | outcome [12] | outcome [13] | Potency [14] | Potency [15] | outcome [16] | Potency [17] | outcome [18] | Potency [19] | Potency [20]
CCCCC1CCCCC(=O)O1 (stereo unspecified) | inactive | inactive | inactive | inactive | inactive | inactive | inactive | inactive | inactive | inactive | inactive | inactive | inactive | inactive | inactive | inactive |  |  |  | 
c1ccc(SCCSc2ccccc2)cc1 | inactive | inactive | inactive | inactive | inactive | inactive | inactive | inactive | inactive | inactive | inactive | inactive |  |  | inactive | inactive | inactive | inactive |  | 
C=CCOc1nc(OCC=C)nc(OCC=C)n1 | inactive | inactive | inactive | inactive | inactive | inactive | inactive | inactive | inactive | inactive | inactive | inactive |  | inactive |  | inactive | inactive | inactive |  | 
CCOC(=O)[C@H](CCc1ccccc1)N[C@@H](C)C(=O)N1CCC[C@H]1C(=O)O | inactive | inactive | inactive | inactive | inactive | inactive | inactive | inactive | inactive | inactive | inactive | inactive |  |  | inactive | inactive | inactive | inactive | inactive | 
CC(C)CCCCCCN | inactive | inactive | inactive | inactive | inactive | inactive | inactive | inactive | inactive | inactive | inactive | inactive | inactive | inactive | inactive | inactive |  | inactive |  | inactive
CC(C)CCCC(C)NCCC(C)C (stereo unspecified) | inactive | inactive | inactive | inactive | inactive | inactive | inactive | inactive | inactive | inactive | inactive | inactive | inactive | inactive | inactive | inactive |  | inactive |  | inactive
CCN1CCN(c2cc3c(cc2F)c(=O)c(C(=O)O)cn3C2CC2)CC1 | inactive | inactive | inactive | inactive | inactive | inactive | inactive | inactive | inactive | inactive | inactive | inactive |  | inactive | inactive | inactive |  | inactive | inactive | inactive
CSc1nc(NC2CC2)nc(NC(C)(C)C)n1 | inactive | inactive | inactive | inactive | inactive | inactive | 21.9 µM (active) | inactive | inactive | inactive | inactive | inactive |  | inactive | inactive |  | 19.5 µM (active) | inactive |  | 
COc1cc(C)cc(O)c1 | inactive | inactive | inactive | inactive | inactive | inactive | inactive | inactive | inactive | inactive | inactive | inactive |  | inactive | inactive | inactive | inactive | inactive |  | 
CCOC(=O)Nc1ccc2c(c1)N(C(=O)CCN1CCOCC1)c1ccccc1S2 | inactive | inactive | inactive | inactive | inactive |  | inactive | inactive | inactive | inactive | inactive | inactive | inactive |  | inactive | inactive |  | inactive | inactive | inactive
C=CC(=O)N1CCOCC1 | inactive | inactive | inactive | inactive | inactive | inactive | inactive | inactive | inactive | inactive | inactive | inactive |  |  |  | inactive |  | inactive |  | 
CC(C)(O)Cc1ccccc1 | inactive | inactive | inactive | inactive | inactive | inactive |  | inactive | inactive | inactive | inactive | inactive | inactive | inactive |  | inactive | inactive | inactive |  | 
O=Cc1ccccc1[N+](=O)[O-] | inactive | inactive | inactive | inactive | inactive |  | inactive | inactive | inactive | inactive | inactive | inactive | inactive |  |  | inactive | inactive | inactive |  | 
CCCCCCC(=O)OCC | inactive | inactive | inactive | inactive | inactive |  | inactive | inactive | inactive | inactive | inactive | inactive | inactive |  | inactive | inactive | inactive | inactive |  | 
CC12CCC(CC1=O)C2(C)C (stereo unspecified) | inactive | inactive | inactive | inactive | inactive |  | inactive | inactive | inactive | inactive | inactive | inactive | inactive | inactive | inactive | inactive | inactive | inactive |  | 
C=CC(=O)OCCCCCC | inactive | inactive | inactive | inactive | inactive |  | inactive | inactive | inactive | inactive | inactive | inactive |  |  | inactive | inactive | inactive |  |  | 

Reference: PubChem BioAssay (Tox21)
